Hsp90 Hop PPI = changes Hsp90-Hop TPR2A binding signal, up or down | hit rate 0.44% among 71,000 | AlphaScreen TPR2A-His6 binding biotin-Hsp90 C-terminal peptide | Potency, µM (titrated, usually from 57 µM), for the others: top-dose activity change, negative = inhibition; active = well fitted curve in either direction with a large enough effect; inconclusive = small, poorly fitted or top-dose-only effect, or another doubt; note: potency is the fitted concentration of half-maximal effect; % is set by controls: 0 for no effect and ±100 for the full control effect
ERK AVP block = inhibitors of vasopressin-stimulated ERK signaling pathway; HEK293-V1b, vasopressin-stimulated pERK AlphaScreen; Potency, µM (highest dose often 57.5 µM), inactives show top-dose activity, negative = inhibition, most hits filed as inhibitors; hit rate 0.99% among 72,000; note: potency is the fitted concentration of half-maximal effect; % is set by controls: 0 for no effect and ±100 for the full control effect; nearly all actives have a fitted effect of over 55% in size
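HEK293 cells stably expressing V1b receptor, seeded overnight in 1% FBS, were treated with compounds for 30 min at 37C, then stimulated 5 min with 25 nM vasopressin; phospho-ERK read by AlphaScreen SureFire after lysis.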
Epigenetic mod = epigenetic GFP locus derepression in mouse cells. mouse C127i GFP locus derepression, cytometry, 30 h. Potency, µM (highest dose often 46.1 µM), inactives show at the top dose GFP derepression (activation). hit rate 0.09% among 68,000; note: % of control where 0% means no effect
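Locus derepression in mouse mammary C127i cells whose integrated CMV-GFP reporter is normally silent; GFP expression after 30 h compound treatment was quantified by counting fluorescent cells.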
HBB splice mod = hemoglobin beta splicing modulation; Potency, µM (top dose mostly 46.1 µM), for the others: at the top dose activation, hits mostly activators; HBB splicing reporter cell assay, activation; EGFP reporter with mutant IVS2-654 intron; response scale: normalised to 500 nM splice-correcting PNA; AID 925; hit rate 0.06% among 65,000; note: potency is the fitted concentration of half-maximal effect; 0% is about no effect
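HeLa cells stably expressing EGFP interrupted by mutant beta-globin intron 2 (IVS2-654), 500/well in 2% FCS. Treated with compound for 2 days at 37C. Splicing correction scored as total well GFP intensity (488 nm excitation, 500-520 nm emission); 500 nM antisense PNA served as control.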
Ub-GFP proteasome = ubiquitin-GFP accumulation via proteasome inhibition; Potency, µM (series often up to 45.9 µM), inactives show top-dose activation (GFP accumulation), usual class: activators; AID 526; 67,000 tested, under 10 active; Ubiquitin-GFP reporter cells, proteasome inhibition, GFP fluorescence; response scale: untreated = 0%, 10 µM MG-132 = 100%; active = well fitted activation curve with a large enough effect, not every such curve was filed as active; inconclusive = small, poorly fitted or top-dose-only effect, or another doubt; inactive = no such curve, though single readings can be large or run the other way; note: potency is the fitted concentration of half-maximal effect
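U2OS Ub(G76V)-GFP reporter; O/N plating, 0.5% FBS; cpd 46 uM–2.9 nM, 4 h, 37 °C; GFP+ cell count, 488/515 nm; norm. to basal vs 10 uM MG-132; CRC fit.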
Tau filament bind = tau filament binding | Potency, µM (highest dose often 57.1 µM), for inactives: at the top dose activity change, negative = inhibition | hit rate 2% among 71,000 | recombinant tau filaments, thioflavin S fluorescence, 15 h; filaments grown with octadecylsulfate alongside compound | P10636;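 note: potency is the fitted concentration of half-maximal effect; % is set by controls: 0 for no effect and ±100 for the full control effect; actives lower thioflavin S fluorescence by blocking filaments or displacing dye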
Target sequence (P10636 whole entry, looked up): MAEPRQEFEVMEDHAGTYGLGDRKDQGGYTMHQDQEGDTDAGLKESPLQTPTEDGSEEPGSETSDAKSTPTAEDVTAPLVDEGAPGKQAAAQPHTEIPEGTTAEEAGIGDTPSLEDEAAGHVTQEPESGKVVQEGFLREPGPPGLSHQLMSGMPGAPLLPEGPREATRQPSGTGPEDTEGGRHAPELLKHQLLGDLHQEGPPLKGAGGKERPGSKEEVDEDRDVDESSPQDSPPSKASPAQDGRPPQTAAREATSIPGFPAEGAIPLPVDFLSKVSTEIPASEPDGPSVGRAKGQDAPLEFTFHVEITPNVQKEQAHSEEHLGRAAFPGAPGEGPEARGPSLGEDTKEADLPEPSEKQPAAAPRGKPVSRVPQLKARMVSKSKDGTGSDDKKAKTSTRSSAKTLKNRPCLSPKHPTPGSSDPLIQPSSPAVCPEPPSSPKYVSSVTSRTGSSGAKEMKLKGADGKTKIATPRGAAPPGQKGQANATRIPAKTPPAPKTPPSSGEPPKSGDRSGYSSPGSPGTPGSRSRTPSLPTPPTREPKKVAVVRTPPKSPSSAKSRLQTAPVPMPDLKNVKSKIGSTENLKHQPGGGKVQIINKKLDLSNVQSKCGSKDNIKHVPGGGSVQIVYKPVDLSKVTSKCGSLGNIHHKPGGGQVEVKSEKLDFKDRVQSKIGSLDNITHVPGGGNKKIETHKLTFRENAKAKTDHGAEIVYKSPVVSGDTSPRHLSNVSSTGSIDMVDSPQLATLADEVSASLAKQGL
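Quantitative HTS: thioflavine S signal from ODS-induced tau filaments, excited at 450 nm, emission 510 nm. Conditions: 1 uM tau, 30 uM ODS, 15 h at 37 C, pH 7.4.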
Tau ThS bind = displaces Thioflavin S from human tau filaments | hit rate 40% among 60 | shares compounds with Tau filament bind | recombinant tau filaments, Thioflavin S fluorescence displacement | Potency, µM; calls by dose curve
aSyn ThS displ = compounds binding human alpha-synuclein fibrils, displacing Thioflavin S | Potency, µM | hit rate 40% among 60 | shares compounds with Tau filament bind | recombinant alpha-synuclein fibrils, ThS fluorescence displacement; calls by dose curve
Abeta ThS displ = displaces Thioflavin S from Abeta1-42 fibrils | shares compounds with Tau filament bind | hit rate 50% among 60 | Potency, µM | Abeta1-42 fibrillization, thioflavin S fluorescence, overnight 37 C; calls by dose curve
* hit, by the source's call; i = inactive; ? = inconclusive; nt = not tested or not shown; [ ] = remark or other dose. In the library only some 3% were active in any assay of this set; here they are far more common. Unless noted, calls come from the whole dose curve; as a rule, active = well fitted curve in the direction sought with a large enough effect; inconclusive = small, poorly fitted or top-dose-only effect, or another doubt; inactive = no such curve, though single readings can be large; an effect the other way counts as inactive or inconclusive.

SMILES	Hsp90 Hop PPI	ERK AVP block	Epigenetic mod	HBB splice mod	Ub-GFP proteasome	Tau filament bind	Tau ThS bind	aSyn ThS displ	Abeta ThS displ
CCOC(=O)c1c(C)[nH]c2cc(Br)c(O)cc12	-2%	-13%	-2%	-1%	4%	-3%	nt	nt	nt
CCOCCCn1c(=N)c(C(=O)NCc2ccc3c(c2)OCO3)cc2c(=O)n3cccc(C)c3nc21	-5%	-13%	-2%	-4%[57.5 µM]	3%	0.63µM*	9.5µM*	2.2µM*	3µM*
CCN(CC)c1ccc(NC(=O)c2ccco2)c(C)c1	?	-5%	-3%	0%	7%	-1%	nt	nt	nt
CN1CCN(c2ncc3nc(CCc4ccccc4)c(=O)n(C4CC4)c3n2)CC1	-1%	-24%	2%[9.22 µM]	9%	-9%	i	nt	nt	nt
COc1cccc2c1C(=O)c1c(O)c3c(c(O)c1C2=O)C[C@@](O)(C(=O)CO)C[C@H]3O[C@H]1C[C@@H](N)[C@H](O)[C@@H](C)O1.[W]	-5%[11 µM]	-10%[11.5 µM]	3%[9.22 µM]	2%[9.22 µM]	11%[9.17 µM]	-26%[11.4 µM]	4.2µM*	7.1µM*	2.8µM*
CCN(CC)c1ccc2cc(C(=O)Nc3ccccn3)c(=O)oc2c1	nt	nt	-3%[20.6 µM]	nt	nt	nt	nt	nt	nt
CC(C)C(C)C	2%	-12%	nt	0%	nt	14%	nt	nt	nt
CCCS(=O)(=O)n1nc(-c2ccc(Br)cc2)cc1N	-1%	-27%	-3%	-1%	3%	-19%	nt	nt	nt
O=C(COc1ccccc1O)Nc1ccccc1Cl	?	21%	2%	0%	-2%	-41%	i	i	i
N=C1C=CC(=C(c2ccc(N)cc2)c2ccc(N)cc2)C=C1	-14%[11 µM]	13µM*	5%[9.22 µM]	2%[9.22 µM]	0%[9.17 µM]	1.3µM*	1.6µM*	2.3µM*	0.51µM*
CS(=O)(=O)N1CCC[C@@]2(CCN(c3ccccn3)C2)C1	-1%	-16%	2%[9.22 µM]	1%	0%	4%	nt	nt	nt
Nc1ccc(O)c(-c2nc3ccccc3s2)c1	-24%	-29%	0%	0%	-14%	3.2µM*	?	?	9.2µM*
CCOc1ccc(CNc2ccc(N3CCCC3)cc2)cc1	?	?	-2%	-1%	-5%	5µM*	i	?	4.3µM*
CCCCCCOC(=O)C(C#N)c1nc2ccccc2nc1N1CCN(C)CC1 (stereo unspecified)	-20%	-10%	-3%	0%	-13%	1µM*	2.8µM*	1.8µM*	0.79µM*
Cc1ccc(S(=O)(=O)CCc2nnc(NC(=O)c3cnccn3)s2)cc1	-6%	8%	2%	-2%	4%	2%	nt	nt	nt
CN1CCN(c2ncc3nc(-c4cccc(C#N)c4)c(=O)n(Cc4ccc(F)cc4)c3n2)CC1	1%	-22%	3%[9.22 µM]	-1%	6%	?	nt	nt	nt
O=C(O)[C@H]1C[C@H](C(=O)O)N1	?	-3%	-1%	3%	5%	-6%	nt	nt	nt
CN(C)c1ccc(N/C=C/C(=O)c2ccc(F)cc2)cc1	-23%	-25%	?	0%	-8%	3.2µM*	1.1µM*	6.2µM*	3.4µM*
N#Cc1nc(Cc2ccccc2)oc1N1CCC(Cc2ccccc2)CC1	?	-25%	-3%	-2%	19%	-1%	nt	nt	nt
COc1ccc(-c2nn(-c3ccccc3)cc2CO)cc1OC	-8%[11 µM]	-28%	0%	-1%[0.0738 µM]	-5%[9.17 µM]	14%[11.4 µM]	nt	nt	nt
CC(=O)c1ccc2c(c1)Nc1ccccc1S2	2%	22%	-1%	-1%	16%	2µM*	7.7µM*	6µM*	9µM*
CCC(C)COC(=O)c1ccc(C(=O)O)cc1 (stereo unspecified)	?	24%	0%	-1%	2%	-45%	i	i	i
Oc1ccccc1C1Nc2cccc3cccc(c23)N1	?	9%	0%	nt	0%	3.2µM*	3.3µM*	8µM*	3.8µM*
N#CC(CC(=O)O)=C(c1ccccc1)c1ccccc1	-1%[11 µM]	-11%[11.5 µM]	9%[9.22 µM]	1%[9.22 µM]	-5%[9.17 µM]	-14%[11.4 µM]	nt	nt	nt
N=c1c(C(=O)NCc2ccc3c(c2)OCO3)cc2c(=O)n3ccccc3nc2n1Cc1cccnc1	-12%	?	-2%	5%	3%	?	?	7.4µM*	10µM*
